Screening data deposited in PubChem by several laboratories.
Compounds with a hit are over-represented: about 2.9% of the library has one in this group of screens.
HSF-1 act = increases HSF-1 driven luciferase reporter signal. activation, % at 9 µM. NIH3T3-HGL HSF-1 luciferase reporter, MG132, 8 h; 100% = twice DMSO control signal. 1.7% of 300,000 active;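 active = mean replicate activation of at least 50% with a set share of replicates each reaching 50%; inconclusive = only one of those two conditions met; inactive = mean below 50% and too few replicates reaching it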;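 note: 0% = median of the neutral control wells and 100% = twice that signal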
S1P4 ag = agonists of human S1P4 receptor | O95977 | S1P4-expressing cell line, agonist reporter assay | activation, % at 4.98 µM | 0.35% of 220,000 active | AID 1509; in the data active = activation above about 11%;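 note: 0% = DMSO vehicle and 100% = reference agonist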
Target sequence (O95977 whole entry, looked up): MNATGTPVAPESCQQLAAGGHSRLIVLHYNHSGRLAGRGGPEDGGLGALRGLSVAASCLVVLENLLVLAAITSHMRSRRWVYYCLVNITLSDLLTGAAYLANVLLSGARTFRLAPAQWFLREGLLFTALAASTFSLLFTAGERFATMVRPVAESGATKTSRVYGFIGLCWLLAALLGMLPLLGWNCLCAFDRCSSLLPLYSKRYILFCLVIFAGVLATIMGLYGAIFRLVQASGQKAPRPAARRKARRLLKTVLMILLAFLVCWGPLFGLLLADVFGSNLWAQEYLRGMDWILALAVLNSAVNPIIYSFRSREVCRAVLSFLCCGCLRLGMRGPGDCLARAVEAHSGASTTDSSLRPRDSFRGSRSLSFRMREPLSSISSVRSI
S1P3 antagonist = blocks the human S1P3 receptor; 0.27% of 170,000 active; CHO S1P3 NFAT-BLA reporter, FRET fluorescence, antagonist mode; Q99500; AID 485; inhibition, % at 4.98 µM;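 active = inhibition above the plate cutoff, the mean inhibition of test wells on that plate plus 3 SD, cut at about 28% in these data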;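 note: cells challenged with S1P at its EC80 of 0.8 µM; blue over green emission ratio from cleaved BLA substrate after 4 h stimulation; 0% = S1P-stimulated wells and 100% = unstimulated DMSO-only wells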
Hsp70 act = switches on Hsp70 transcription. HeLa Hsp70 promoter luciferase reporter, luminescence; scaled: vehicle 0, proteasome-inhibitor control 100%. activation, % at 10 µM. 0.04% of 200,000 active;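 active = activation above the mean across all tested compounds plus 3 SD, cutoff set per campaign, cut at about 5.5% in these data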;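 note: 100% = MG132 at 30 µM as the positive control and 0% = DMSO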
S1P4 antag = human S1P4 receptor antagonism; O95977; S1P4-expressing cells, antagonist mode, reporter read-out; inhibition, % at 4.98 µM; 0.26% of 220,000 active; AID 1510; in the data active = inhibition above about 29%;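 note: 0% = wells stimulated with agonist and 100% = vehicle wells without agonist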
HSF1 inh = HSF1 inhibition; 0.77% of 300,000 active; NIH3T3-HGL HSE-luciferase, MG132-induced, luminescence 8 h; stronger effect = lower value; activity change, negative = inhibition, % at 7.5 µM (by protocol); AID 2098;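 active = more than half of replicate wells show activity change below -50%, luminescence cut by over half; inconclusive = some wells, but at most half, below -50%; inactive = no replicate well below -50%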;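 note: luciferase reports HSF-1 transcriptional activity via heat shock element; 0% = median of DMSO wells and -100% = zero luminescence signal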
Starred values were filed as active, the others as inactive.

Cc1cc(=O)oc2cc(NC(=O)c3ccccc3Cl)ccc12 was read as HSF-1 act 63* and HSF1 inh 21.
For CC1(C)Cc2c(C#N)c(NCc3ccco3)nc(-c3ccco3)c2CO1 the results were HSF-1 act 4, S1P4 ag -1, Hsp70 act 0, S1P4 antag -5 and HSF1 inh -4.
Screening Cc1nc2c(O)cccc2cc1CO returned HSF-1 act -8, S1P4 ag 1, S1P3 antagonist -6, S1P4 antag -8 and HSF1 inh -9.
`O=C(CSC(=S)N1CCSCC1)c1ccc(Cl)cc1` gave HSF-1 act -6, S1P4 ag 1, S1P3 antagonist 16, Hsp70 act 0, S1P4 antag -18 and HSF1 inh 5.
CCOCc1cnc(C)nc1NCC(=O)c1c(C)n(C)c2ccc(OC)cc12 was read as HSF-1 act -46, S1P4 ag 2, S1P3 antagonist 1, Hsp70 act 0, S1P4 antag -4 and HSF1 inh -35.
For COc1ccc(NC(=O)c2[nH]c(C)c(C(C)=O)c2C)cc1S(=O)(=O)Nc1ccc(Br)cc1 the results were HSF-1 act 89*, S1P4 ag -1, S1P3 antagonist 4, S1P4 antag 0 and HSF1 inh 37.
`CC(=O)CSc1nc2c(c(=O)[nH]c(=O)n2C)n1Cc1cccc(Br)c1` gave HSF-1 act 58* and HSF1 inh 30.
Screening O=C(O)c1cccc(COc2ccccc2Cl)c1 returned HSF-1 act -88 and HSF1 inh -86*.
For C[C@H](NC(=O)c1ccco1)C(=O)NCCc1ccc(S(N)(=O)=O)cc1 the results were HSF-1 act 3, S1P4 ag 3, S1P3 antagonist -4, S1P4 antag -13 and HSF1 inh -11.
CC(=O)Nc1ccc(NC(=O)CN(c2ccc(C34CC5CC(CC(C5)C3)C4)cc2)S(C)(=O)=O)cc1 was read as HSF-1 act -2, S1P4 ag 0, Hsp70 act 0, S1P4 antag -7 and HSF1 inh 13.
`O=C(C1=C[C@@H](c2ccc(Br)cc2)C[C@@H](OCCCCO)O1)N1CCN(Cc2ccc3c(c2)OCO3)CC1` gave HSF-1 act 2, S1P4 ag 0, S1P3 antagonist -15, Hsp70 act 0, S1P4 antag 10 and HSF1 inh 13.
Screening O=C(COC(=O)C1(c2ccccc2F)CCCC1)N1CCc2ccccc21 returned HSF-1 act -64, S1P4 ag 0, S1P3 antagonist -4, Hsp70 act 0, S1P4 antag 0 and HSF1 inh -61*.
`COc1ccc2c(c1)CC/C(=C\C=C\c1ccccc1OC)C2=O` gave HSF-1 act 58*, S1P4 ag 1, Hsp70 act 0, S1P4 antag 2 and HSF1 inh 53.
CCCn1nnnc1NC(=O)COc1ccc(Br)cc1 was read as HSF-1 act 24, S1P4 ag 0, S1P3 antagonist 3, Hsp70 act 0, S1P4 antag -20 and HSF1 inh -7.
Screening Cc1nc(C)c(Cc2ccccc2Cl)c(=O)[nH]1 returned HSF-1 act 3, S1P4 ag 0, S1P3 antagonist -17, Hsp70 act 0, S1P4 antag -3 and HSF1 inh 2.
COc1ccc(NC(=O)N2CCCc3ccccc32)cc1 was read as HSF-1 act 2, S1P4 ag 0, S1P3 antagonist -22, Hsp70 act -1, S1P4 antag 1 and HSF1 inh 3.
`Cc1occc1C(=O)N/N=C/C(Br)=C/c1ccccc1` gave HSF-1 act 314*, S1P4 ag 1, S1P3 antagonist 7, Hsp70 act 0, S1P4 antag 23 and HSF1 inh 207.
`COc1cc(NC(=O)CCc2c(C)[nH]c(=O)c(C#N)c2C)cc(OC)c1` gave HSF-1 act 17 and HSF1 inh 2.
Screening COc1cccc(NC(=O)CSc2nc(N)cc(N)n2)c1 returned HSF-1 act 66*, S1P4 ag -1, S1P3 antagonist 26, Hsp70 act 0, S1P4 antag -12 and HSF1 inh 29.
For N#Cc1c(N)n(C2OC(CO)C(O)C2O)c2ncnc(N)c12 (stereo not given) the results were HSF-1 act 78* and HSF1 inh 78*.
Screening Cc1ccc(C(=O)NNC(=O)CCn2nnc3ccccc32)cc1 returned HSF-1 act -2, S1P4 ag 2, S1P3 antagonist -6, Hsp70 act 0, S1P4 antag -18 and HSF1 inh -6.
`C=C1C(=O)[C@@]23[C@H](O)C[C@@H]4C(C)(C)CC[C@H](O)[C@@]4(C)[C@@H]2CC[C@@H]1[C@H]3O` gave HSF-1 act -7, S1P4 ag 0, S1P3 antagonist 0, Hsp70 act 0, S1P4 antag 27 and HSF1 inh -7.
For O=C(c1ccco1)N1CCN(Cc2nnc(-c3ccccc3)o2)CC1 the results were HSF-1 act 5 and HSF1 inh 0.
Screening O=C(OCN1C(=O)c2ccccc2C1=O)c1ccccc1 returned HSF-1 act 75*, S1P4 ag 2, Hsp70 act 0, S1P4 antag -8 and HSF1 inh 37.
CCOC(=O)c1cccc(NC(=O)CSc2nc(N)cc(N)n2)c1 was read as HSF-1 act 55*, S1P4 ag 2, S1P3 antagonist -5, Hsp70 act 0, S1P4 antag 8 and HSF1 inh 32.
`CC1CCN(C(=O)CSc2nc3c(cnn3-c3ccc(Cl)cc3)c(=O)[nH]2)CC1` gave HSF-1 act -89, S1P4 ag -1, S1P3 antagonist -39, Hsp70 act 0, S1P4 antag -4 and HSF1 inh -86*.
Screening CCCn1c(O)c(N=NC(=O)c2ccco2)c2ccccc21 returned HSF-1 act -65, S1P4 ag 2, S1P3 antagonist -10, Hsp70 act 0, S1P4 antag -15 and HSF1 inh -55*.
Screening O=C1/C(=C/c2cccnc2)CC/C1=C\c1cccnc1 returned HSF-1 act -7, S1P4 ag 0, S1P3 antagonist 4, Hsp70 act 0, S1P4 antag -7 and HSF1 inh -6.
For C/C(N)=C(/C#N)C(=O)CSc1nnc(-c2ccc(OC(F)F)cc2)o1 the results were HSF-1 act 78*, S1P4 ag 0, S1P3 antagonist 0, Hsp70 act 1, S1P4 antag -18 and HSF1 inh 46.
O=C(Nc1ccc(Br)cc1)c1ccccc1Br was read as HSF-1 act 53* and HSF1 inh 33.
O=C(c1ccccc1)c1coc2c1C(=O)c1ccccc1C2=O was read as HSF-1 act -19, S1P4 ag 3, S1P3 antagonist -5, Hsp70 act 1, S1P4 antag -13 and HSF1 inh -7.
`CN1CCN(C(=S)c2ccc(-c3cccc(Cl)c3Cl)o2)CC1` gave HSF-1 act 68*, S1P4 ag 0, S1P3 antagonist 5, Hsp70 act 0, S1P4 antag -5 and HSF1 inh 49.
`O=C(CCn1c(=S)oc2ccccc21)NC1CCCCCCC1` gave HSF-1 act 21, S1P4 ag 0, S1P3 antagonist 4, S1P4 antag -2 and HSF1 inh 6.
Screening CSCc1ccc(C(=O)Nc2ccc(C(N)=O)cc2)cc1 returned HSF-1 act 55*, S1P4 ag -1, S1P3 antagonist -3, Hsp70 act 0, S1P4 antag 3 and HSF1 inh 14.
